# Test results published in PubChem BioAssay (NCI).
# Compounds without any hit were thinned out: in the full panel of roughly 83,000, 20% have a hit.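 Activity criterion: percent growth below 10, measured after cells in 96-well plates were exposed to a single compound concentration for 48 hours.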 Values without a mark were called inactive. Active and inactive are the calls of the source.
# Test system: T-47D breast
# Test: NCI-60 one-dose screen, 48 h (100 = growth as untreated, 0 = no growth, -100 = all killed)
# Details: 10 µM unless noted
row,Compound,growth
1,COc1cc2c(cc1OCCCN1CCN(CCCOc3cc4c(cc3OC)C(=O)N3CC(F)(F)C[C@H]3C=N4)CC1)N=C[C@@H]1CC(F)(F)CN1C2=O,34.5%
2,COc1ccc2c(c1)c(-c1nc(-c3c[nH]c4ccncc34)cs1)cn2C,-49.6% (active)
3,Cc1nc2sc(C(=O)Nc3cccc(Br)c3)c(N)c2cc1C(O)c1ccccc1 (stereo not given),43.2%
4,Nc1nc(-c2ccc(Cl)cc2)nc2c1sc(=S)n2-c1ccccc1,14.8%
5,O=C(CSc1oc(-c2ccccc2)nc1S(=O)(=O)c1ccccc1)Nc1ccc(F)cc1,69.8%
6,O=C1Nc2ccccc2/C1=C/c1nc2ccccc2c(=O)[nH]1,71.5%
7,COc1ccc(C/C(C)=C(\c2ccc(Cl)cc2)c2ccc(OCCN3CCCCC3)cc2)cc1,75.1%
8,O=C(N/N=C/c1ccc(Cl)cc1)c1[nH]c2ccc(Cl)cc2c1-c1ccccc1,73.9%
9,Nc1n[nH]c2ccc([C@H]3[C@@H]4C5CCC(C5)[C@@H]4c4c(ccc5[nH]ncc45)N3S(=O)(=O)C3CC3)cc12 (stereo not given in full),64.6%
10,CC/C(=C(/c1ccc(Cl)cc1)c1ccc(OCCN(C)C)cc1)c1ccc(Cl)cc1,58.4%
11,Cn1cc(-c2nonc2-c2cn(C)c3ccccc23)c2ccccc21,33.4%
12,Clc1ccc(/C=N\N=C\c2ccc(Cl)c(Cl)c2)cc1Cl,90.3%
13,CCN(CC)CCCCCNc1cc(OC(=O)c2ccc(Cl)cc2)cc2cccnc12,56%
14,CC(C)=CCCC(C)c1ccc(C)c2c1OCN(CCCCCO)C2 (stereo not given),88.1%
15,N#Cc1nc(-c2ccc(Cl)cc2)oc1S(=O)(=O)N1CCN(c2ccc(F)cc2)CC1,89.3%
16,COC(=O)[C@]12CCC(C)(C)C[C@H]1[C@H]1/C(=N/OCCc3nn[nH]n3)C[C@@H]3[C@@]4(C)CC[C@H](OC(C)=O)C(C)(C)[C@@H]4CC[C@@]3(C)[C@]1(C)CC2,26%
17,COc1ccc(C(=O)C/C(=C\c2ccc(Cl)cc2)C(=O)NCc2ccccc2)cc1,65.3%
18,Fc1ccc(CNc2c3ccccc3nc3ccccc23)c(F)c1,47.4%
19,CC1OC(n2c3ccccc3c3c4c(c5c6ccccc6[nH]c5c32)C(=O)N(CCN2CCCC2)C4=O)CC(O)C1O (stereo not given),51.9%
20,CCOC(=O)c1cc(C(=O)c2cc(OC)c(OC)c(OC)c2)n2ncccc12,58.5%
21,Cc1ccc(-c2nc(N3CCCNCC3)c3oc(-c4ccc(C)cc4)nc3n2)cc1,-46% (active)
22,O=C(CSC(=S)n1cnnc1)NC(=O)c1ccccc1,100%
23,Cc1sc2nc(NCCc3c[nH]c4ccc(Cl)cc34)[nH]c(=O)c2c1C,44.9%
24,CC(C)c1ccc(C(=O)Nc2sc3c(c2C(N)=O)CCC(=O)C3)cc1,-15.8% (active)
25,N#C/C(=C\c1c(-c2ccccc2)[nH]c2ccccc12)C(N)=O,83.7%

# Test system: BT-549 breast
# Test: as above
# Details: 10 µM unless noted
row,Compound,growth
1,CN(c1cc2ncc(=O)[nH]c2cc1NC(N)=NCc1ccc(Cl)cc1)C1CCCCC1,82%
2,O=C1/C(=C\c2ccc3nccnc3c2)SC(=S)N1CCc1ccc(O)cc1,96.5%
3,Cc1ccc(C[P+](c2ccccc2)(c2ccccc2)c2ccccc2)cc1,0.272% (active)
4,COc1ccc(/C=N/C2=C(C#N)C(c3ccccc3)c3ccc4ccccc4c3O2)cc1 (stereo not given),12.9%
5,COCCOc1cc2ncnc(N3CCN(c4cc(S(C)(=O)=O)c(C)cc4Cl)CC3)c2cc1OCCOC,91.4%
6,C#COc1cccc(Nc2c(C#N)cnc3ncc(NC(=O)CCl)cc23)c1,40.3% [6.25 µM]
7,O=c1[nH]c(-c2ccccc2)nc2sc3cc(O)ccc3c12,82.3%
8,CN1C(=O)/C(=C\c2nc([P+](c3ccccc3)(c3ccccc3)c3ccccc3)c(N3CCOCC3)o2)SC1=S,26.5%
9,CC(C)Cn1cnc2c(=O)[nH]c(N)nc21,98.5%
10,CCSc1nc2scc(C)c2c(=O)[nH]1,96.8%
11,NC(N)=NCCCCCNc1noc(Cc2c[nH]c3cc(Br)ccc23)n1,66.5%
12,Cc1[nH]c(C(=O)Nc2ccccc2OC2CCNCC2)c(Cl)c1Cl,74.2%
13,O=C1NC(=O)C(Cc2ccc(OCc3ccc(-c4ccc(Cl)cc4Cl)cc3)cc2)S1 (stereo not given),37.9%
14,Ic1ccc(OCCCCn2ccnc2)cc1,88.4%
15,Cn1ccnc1C(=O)/C=C/c1ccc(CC(=O)Nc2cc(C(F)(F)F)cc(C(F)(F)F)c2)cc1,80.3%
16,COc1cc2c(cc1OCCCN1CCN(CCCOc3cc4c(cc3OC)C(=O)N3CC(F)(F)C[C@H]3C=N4)CC1)N=C[C@@H]1CC(F)(F)CN1C2=O,-7.9% (active)
17,COc1ccc2c(c1)c(-c1nc(-c3c[nH]c4ccncc34)cs1)cn2C,77.3%
18,Cc1nc2sc(C(=O)Nc3cccc(Br)c3)c(N)c2cc1C(O)c1ccccc1 (stereo not given),53.7%
19,Nc1nc(-c2ccc(Cl)cc2)nc2c1sc(=S)n2-c1ccccc1,54.9%
20,O=C(CSc1oc(-c2ccccc2)nc1S(=O)(=O)c1ccccc1)Nc1ccc(F)cc1,78.4%

row,Compound,growth
1,O=C1Nc2ccccc2/C1=C/c1nc2ccccc2c(=O)[nH]1,95%
2,COc1ccc(C/C(C)=C(\c2ccc(Cl)cc2)c2ccc(OCCN3CCCCC3)cc2)cc1,96.7%
3,O=C(N/N=C/c1ccc(Cl)cc1)c1[nH]c2ccc(Cl)cc2c1-c1ccccc1,10.2%
4,Nc1n[nH]c2ccc([C@H]3[C@@H]4C5CCC(C5)[C@@H]4c4c(ccc5[nH]ncc45)N3S(=O)(=O)C3CC3)cc12 (stereo not given in full),-2.63% (active)
5,CC/C(=C(/c1ccc(Cl)cc1)c1ccc(OCCN(C)C)cc1)c1ccc(Cl)cc1,82.7%
6,Cn1cc(-c2nonc2-c2cn(C)c3ccccc23)c2ccccc21,31.1%
7,Clc1ccc(/C=N\N=C\c2ccc(Cl)c(Cl)c2)cc1Cl,74.2%
8,CCN(CC)CCCCCNc1cc(OC(=O)c2ccc(Cl)cc2)cc2cccnc12,98%
9,CC(C)=CCCC(C)c1ccc(C)c2c1OCN(CCCCCO)C2 (stereo not given),72.1%
10,N#Cc1nc(-c2ccc(Cl)cc2)oc1S(=O)(=O)N1CCN(c2ccc(F)cc2)CC1,100%
11,COC(=O)[C@]12CCC(C)(C)C[C@H]1[C@H]1/C(=N/OCCc3nn[nH]n3)C[C@@H]3[C@@]4(C)CC[C@H](OC(C)=O)C(C)(C)[C@@H]4CC[C@@]3(C)[C@]1(C)CC2,34.9%
12,COc1ccc(C(=O)C/C(=C\c2ccc(Cl)cc2)C(=O)NCc2ccccc2)cc1,110%
13,Fc1ccc(CNc2c3ccccc3nc3ccccc23)c(F)c1,82.8%
14,CC1OC(n2c3ccccc3c3c4c(c5c6ccccc6[nH]c5c32)C(=O)N(CCN2CCCC2)C4=O)CC(O)C1O (stereo not given),65.6%
15,CCOC(=O)c1cc(C(=O)c2cc(OC)c(OC)c(OC)c2)n2ncccc12,37%
16,Cc1ccc(-c2nc(N3CCCNCC3)c3oc(-c4ccc(C)cc4)nc3n2)cc1,90.2%
17,O=C(CSC(=S)n1cnnc1)NC(=O)c1ccccc1,102%
18,Cc1sc2nc(NCCc3c[nH]c4ccc(Cl)cc34)[nH]c(=O)c2c1C,74.2%
19,CC(C)c1ccc(C(=O)Nc2sc3c(c2C(N)=O)CCC(=O)C3)cc1,-21.9% (active)
20,N#C/C(=C\c1c(-c2ccccc2)[nH]c2ccccc12)C(N)=O,95.6%
